PG9 Ab binder: binders of HIV-1 gp120 antibody PG9, primary screen, biochemical, TR-FRET; HIV-1 gp120 / PG9 antibody interaction; TR-FRET gp120-PG9 antibody binding; inhibition, % at 6.7 µM; actives 0.43% (n = 360,000); in the data active = inhibition above about 8.5%
MsrA act: bovine MsrA enzyme activators, primary screen, biochemical, absorbance, HTS. Methionine sulfoxide reductase A (Bos taurus). purified bovine MsrA, absorbance read-out. activation, % at 10.6 µM. actives 0.3% (n = 360,000). AID 602163, 2012; in the data active = activation above about 7.5%;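 also: 0% = vehicle and 100% = reference activator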
rCAG RNA binder: binders of r(CAG) RNA repeats, primary screen, biochemical, fluorescence; r(CAG) RNA repeat, TO-PRO-1 dye displacement fluorescence; inhibition, % at 3 µM; actives 1.3% (n = 370,000); AID 651821, 2012;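 active = inhibition above the plate cutoff, the mean of all test compounds on that plate plus 3 SD, cut at about 35% in these data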;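 also: 0% = DMSO alone and 100% = 100 µM mitoxantrone as full dye displacement; higher means more dye released from RNA so lower well fluorescence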
MsrA inhibitor: bovine MsrA enzyme inhibitors, primary screen, biochemical, absorbance, HTS; actives 0.75% (n = 360,000); inhibition, % at 15.5 µM; purified bovine MsrA, absorbance read-out; in the data active = inhibition above about 4.5%;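 also: 0% = vehicle wells with enzyme and 100% = reference inhibitor wells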
HGIII-sPLA2 inh: human group III sPLA2 inhibitors, primary screen, biochemical, QFRET, BODIPY PC-A2 liposome substrate; Group 3 secretory phospholipase A2 (Homo sapiens), Q9NZ20; QFRET BODIPY PC-A2 liposome hydrolysis, fluorescence; inhibition, % at 12.2 µM; actives 0.56% (n = 370,000); AID 743126, 2013;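 active = inhibition above mean plus 3 SD of compounds lying within the high and low control bounds, cut at about 19% in these data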;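 also: 0% = median of test compound wells and 100% = no enzyme DMSO wells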
Target sequence (Q9NZ20 whole entry, looked up): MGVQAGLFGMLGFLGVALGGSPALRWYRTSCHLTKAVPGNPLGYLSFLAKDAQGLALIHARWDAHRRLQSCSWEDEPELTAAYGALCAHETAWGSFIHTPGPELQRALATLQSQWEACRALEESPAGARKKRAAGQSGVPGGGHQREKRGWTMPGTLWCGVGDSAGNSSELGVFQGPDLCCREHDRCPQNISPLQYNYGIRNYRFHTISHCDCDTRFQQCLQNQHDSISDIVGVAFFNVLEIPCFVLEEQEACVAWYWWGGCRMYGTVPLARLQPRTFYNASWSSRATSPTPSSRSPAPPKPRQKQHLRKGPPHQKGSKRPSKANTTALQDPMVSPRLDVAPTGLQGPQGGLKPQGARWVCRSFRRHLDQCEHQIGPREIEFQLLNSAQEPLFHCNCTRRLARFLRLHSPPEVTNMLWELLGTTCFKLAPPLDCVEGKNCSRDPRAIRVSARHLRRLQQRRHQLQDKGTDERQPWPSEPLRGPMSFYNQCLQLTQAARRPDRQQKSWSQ
Numbers without * were called inactive; x = no result given. Only some compounds are listed: those with a hit (about 3.2% of all), similar ones and a draw of the others.

SMILES	PG9 Ab binder	MsrA act	rCAG RNA binder	MsrA inhibitor	HGIII-sPLA2 inh
CC(C)(C)NC(=O)C(c1ccccc1)n1c(=O)c(-c2ccco2)nc2ccccc21 (centres undefined)	0	x	36*	1	-6
CCCC(=O)N1CCC[C@]2(CC[C@H](CCC#N)O2)C1	x	x	2	x	9
N#C/C(=C\c1ccc(-c2ccccc2[N+](=O)[O-])o1)C(=O)Nc1nc(-c2cccs2)cs1	-1	-8	50*	1	-6
CSc1nc2nccc(/C=C\c3ccccc3)n2n1	0	-3	5	4.9*	-11
COc1cccc(CNC(=O)C[C@H]2CC[C@H]3[C@@H](COc4ccc(NC(=O)c5cccs5)cc4C(=O)N3C)O2)c1	x	x	9	x	-28
Nc1ccccc1SC(CC(=O)c1ccccc1)c1cccc([N+](=O)[O-])c1 (centres undefined)	-1	8.1*	10	1	-2
Cc1ccccc1C(=O)Nc1scc(-c2ccc(Br)cc2)c1C(=O)O	0	-2	9	1	4
CC1(C)CC1C(=O)Nc1ccc([N+](=O)[O-])cc1Br (centres undefined)	1	-8	2	-1	-5
O=C(NCCN1CCc2ccccc2C1)Nc1ccc([N+](=O)[O-])cc1	-1	-4	10	3	21*
CCC[C@H](/C=C/C(=O)OC(C)(C)C)Sc1ccc(OC)cc1	x	x	4	x	4
Cc1ccc([C@H](C)NC(=O)C2=C(N)N(S(=O)(=O)c3ccc(C)cc3)C(C(=O)c3ccccc3)C2c2ccccc2Cl)cc1 (some centres undefined)	x	x	x	x	-8
COc1ccc(C(=O)/C=C/c2ccc(O)cc2)c(O)c1CC=C(C)C	-2	-4	53*	0	-21
CCCC(C)c1nnc(NC(=O)c2cc(C(=O)OC)cc([N+](=O)[O-])c2)s1 (centres undefined)	1	-6	50*	-1	-2
O=S1(=O)CC2c3ccc(F)cc3CN2CN1C1CCCC1 (centres undefined)	x	x	10	x	17
O=C(Nc1nnc(SCC(=O)N2CCCc3ccccc32)s1)c1ccccc1	-1	1	9	0	3
Oc1ccc(/C=N/n2c(-c3ccccc3)n[nH]c2=S)cc1Br	-1	1	9	4.6*	6
COc1cc(/C=N/Nc2ccc(S(N)(=O)=O)cc2[N+](=O)[O-])cc(OC)c1O	-11	-5	29	4	-13
C[C@H]1[C@@H](C(=O)N2CCCC2)Cc2nc3ccccc3nc2C[C@@H]1c1ccccc1	x	x	4	x	-2
CCn1nc(C)cc1C(=O)Sc1cccc(Cl)c1	-2	-5	42*	0	14
Cc1cccc(NC(=O)c2sc3nc(N)c(C#N)cc3c2N)c1	-1	-8	11	4.6*	10
COCc1nnc(NC(=O)c2ccc(S(=O)(=O)N3CCCc4ccccc43)cc2)o1	1	-4	25	0	-11
C=CCN1C(=O)/C(=C2/Sc3ccccc3N2CCCS(=O)(=O)O)SC1=S	0	-13	85*	1	-22
CCN(CC(=O)Nc1ccc([N+](=O)[O-])cc1OC)c1ccccc1	2	-3	2	4.8*	-6
Cc1cccc(/C=C(\C(=O)O)c2ccc(S(=O)(=O)N3CCCC3)s2)c1	0	-13	19	0	-18
COc1cccc(OC)c1C(=O)Nn1c(C2CCC2)nc2ccccc2c1=O	-3	9.4*	4	-1	1
SMILES	PG9 Ab binder	MsrA act	rCAG RNA binder	MsrA inhibitor	HGIII-sPLA2 inh
O=C1CC2c3cc(Br)ccc3CCN2C(=O)CN1Cc1ccccc1 (centres undefined)	1	x	0	2	9
O=[N+]([O-])c1cc(Cc2ccccc2)cc(C=Nc2ccc(N3CCOCC3)cc2)c1O	x	5	x	x	x
CCn1c(=O)n(CC(=O)N2CCOCC2)c(=O)c2ccccc21	x	x	0	x	3
COc1ccc(/C=C/c2nc(-c3ccccc3O)n[nH]2)cc1OC	-1	-5	48*	3	-75
CCCCOc1ccc(NC(=O)Cn2c(=O)ccc3c(C)cc(C)nc32)cc1	9.0*	-5	-5	0	7
O=C(Cc1ccc(Br)cc1)N/N=C/c1ccc(-c2cccc(C(=O)O)c2)o1	-3	-7	31	4	-17
O=C(C1CCN(c2cncnc2)CC1)N1CCCC1	x	x	2	x	5
Cc1cc(=O)oc2c(C(=O)/C=C/c3ccccc3)c(O)ccc12	0	-4	8	-1	3
O=C(O)c1ccc(N=N/C(=N\Nc2ccc(C(=O)O)cc2)c2ccccc2)cc1	-1	0	76*	0	0
S=c1[nH]nc(-c2cc3c(s2)-c2ccccc2CC3)o1	4	-4	48*	4	-11
CC[C@@H]1C=C(C(=O)O)[C@H](c2ccc3c(c2)OCO3)N1S(=O)(=O)c1ccc(C)cc1	-2	-2	7	-2	7
CC(NCc1ccco1)C(=O)N1CCOCC1 (centres undefined)	x	x	4	x	-1
NS(=O)(=O)c1ccc(CCn2c(=S)[nH]c3ccc(F)cc3c2=O)cc1	37*	-2	7	1	0
Oc1c(C(Nc2nc3ccccc3s2)c2ccco2)ccc2cccnc12 (centres undefined)	0	-8	14	0	34*
CC(=O)c1ccc(N2CCN(C(=O)C3CCN(S(=O)(=O)c4cccs4)CC3)CC2)cc1	1	-5	11	4.6*	2
O=C1c2cccc3cc([N+](=O)[O-])cc(c23)C(=O)N1CCN1CCCC1	0	3	13	1	1
Cc1nn(Cc2ccc([N+](=O)[O-])cc2)c(=O)n1N(C)c1ncc(C(F)(F)F)cc1Cl	-1	-4	-9	2	1
O=C(N/N=C/c1ccc2c(c1)OCO2)c1ccc(NC(=O)c2ccccc2Cl)cc1	2	-13	8	5.2*	-2
CC(C)C(=O)NC(c1cccc([N+](=O)[O-])c1)c1ccc2cccnc2c1O (centres undefined)	-1	1	4	-1	23*
O=C(N/N=C/c1cc([N+](=O)[O-])ccc1O)C12CC3CC(CC(C3)C1)C2	0	-5	0	2	-2
Cc1c(C(=O)N2CCCC2)sc(NC(=O)c2ccccc2)c1C#N	-2	-3	9	4.6*	3
CCn1nc(NS(=O)(=O)c2ccc(F)cc2)c2cc3cccc(C)c3nc21	0	-1	63*	1	-20
COc1ccc(Cl)cc1NC(=S)N(Cc1ccccc1C)CC1CCC(C(=O)O)CC1 (centres undefined)	-1	-13	45*	1	-17
Cc1ccsc1/C=N/NC(=O)c1c[nH]c2ccccc12	-3	-4	5	5.1*	-2
COc1ccc(-c2ccc(/C=C(\NC(=O)c3ccccc3)C(=O)N3CCOCC3)o2)cc1	-2	-6	-4	4.6*	-4
CC1CCC2(CCC(=O)N2CCCO)CC1 (centres undefined)	x	x	1	x	4

Screening data: PubChem, The Scripps Research Institute Molecular Screening Center
